The whole screen tested about 1,400 compounds, of which fewer than 10 were called active. Inconclusive results (about 8%) are left out. Calls follow the shape of the dose curve; as a rule, active = well fitted curve in the direction sought with a large enough effect; inconclusive = small, poorly fitted or top-dose-only effect, or another doubt; inactive = no such curve, though single readings can be large or run the other way. Only a sample is shown.
Target: Transient receptor potential cation channel subfamily V member 1 (Homo sapiens) (UniProt Q8NER1)
Test: qHTS Assay for Compounds that Act as Potentiators of the Vanilloid Receptor 1: Hit Validation; also: % of control where 0% means no effect
Conditions: TRPV1-expressing cells, Fluo-8 calcium influx, capsaicin EC20; series mostly up to 42.1 µM; activity change, positive = potentiation: at the top concentration
Description: The transient receptor potential ion channel, family V, number 1, (TRPV1) is one of the most important molecular transducers of painful stimuli and a potential target for analgesic drug development. Although recent clinical trials with orthosteric antagonists have not produced a successful drug because of a hyperthermia side effect and their tendency to block thermal noxious pain, this ion channel is undeniably well placed in the pain pathway, and the idea of blocking pain signals before they enter the CNS is an excellent concept and of proven efficacy when TRPV1 agonists are used. We propose a new approach involving allosteric modulation to impose an activity-dependent constraint within the context of inflammation and tissue damage that would alter the responsiveness of the channel in a way that an orthosteric vanilloid antagonist cannot achieve. We believe that the allosteric modulator approach has not been explored for this target. The main goal of this proposal is to identify additional, new, potent allosteric modulators of TRPV1 that can be used to investigate TRPV1 function. Our recent report provides evidence of proof of concept, but the compounds are just at the edge of utility in terms of potency. […] The question of whether they can be used as analgesic agents is complex, but if suitable compounds are identified then testing for analgesic properties will be conducted. Compounds identified as agonists were re-tested in the primary screen for hit validation. NIH Chemical Genomics Center [NCGC] NIH Molecular Libraries Probe Centers Network [MLPCN] MLPCN Grant: MH089480 Assay Submitter (PI): Michael Iadarola, National Institute of Dental and Cranofacial Research
Upon TRPV1 activation in TRPV1 cells, the channel opens and extracellular cations flow through the channel into the cytosol. A calcium binding dye (Fluo-8) becomes fluorescent when bound to calcium. This dye is pre-loaded into cells and is used as a marker for calcium influx. The amount of accumulated calcium is precisely quantified using the FDSS kinetic reader and the calcium dye. For the HTS assay, freshly prepared cells are plated at a density of 2000/well in 3 ul medium in 1536-well plates and cultured overnight at 35.5C. Cells will be loaded with 1 ul of the homogeneous calcium dye (ABD Bioquest) at room temperature for 40 to 90 minutes. Plates will be loaded into the FDSS kinetic reader and a 1 sec / cycle for 10 second baseline signal will be measured. Compound library will then be added with a pintool at 23 nl and measured kinetically for 3 minutes. This portion of the read is considered the agonist portion of the screen. Following the 3 minutes of incubation, an on board pipettor will deliver 1 ul of capsaicin for a final concentration equal to the EC20. Signal will be measured kinetically for an additional 2 minutes. This portion of the read is considered the allosteric enhancer portion of the screen. The FDSS reader has a standard filter set capable of measuring calcium bound Fluo-8 (ex=480 and em=520 nm).

Sequence of Transient receptor potential cation channel subfamily V member 1 (Homo sapiens) (Q8NER1 whole entry, looked up): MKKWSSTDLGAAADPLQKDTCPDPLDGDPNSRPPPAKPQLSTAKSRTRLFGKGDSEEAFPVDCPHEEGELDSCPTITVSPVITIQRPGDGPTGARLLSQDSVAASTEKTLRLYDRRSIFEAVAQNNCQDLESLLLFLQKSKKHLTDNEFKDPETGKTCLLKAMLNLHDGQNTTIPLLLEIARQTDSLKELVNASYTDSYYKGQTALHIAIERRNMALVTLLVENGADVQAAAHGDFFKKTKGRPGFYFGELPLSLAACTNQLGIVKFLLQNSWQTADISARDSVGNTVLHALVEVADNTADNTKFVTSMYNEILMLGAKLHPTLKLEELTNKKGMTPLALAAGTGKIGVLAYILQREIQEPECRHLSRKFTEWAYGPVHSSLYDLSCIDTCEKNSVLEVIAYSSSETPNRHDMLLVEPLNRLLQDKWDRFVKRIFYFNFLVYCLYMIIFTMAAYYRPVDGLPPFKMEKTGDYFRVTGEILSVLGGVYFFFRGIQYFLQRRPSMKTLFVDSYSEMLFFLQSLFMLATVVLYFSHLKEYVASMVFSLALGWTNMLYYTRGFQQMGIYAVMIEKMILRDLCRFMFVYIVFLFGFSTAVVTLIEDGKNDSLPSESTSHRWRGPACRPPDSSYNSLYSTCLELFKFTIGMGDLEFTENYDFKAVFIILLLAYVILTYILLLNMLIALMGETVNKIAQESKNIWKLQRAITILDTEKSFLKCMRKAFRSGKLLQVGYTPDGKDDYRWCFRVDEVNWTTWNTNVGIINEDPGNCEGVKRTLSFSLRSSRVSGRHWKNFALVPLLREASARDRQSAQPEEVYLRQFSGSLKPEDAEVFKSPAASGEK

Activity change, positive = potentiation, inactive:
CC(/C=C/c1ccc2c(c1)OCO2)=N\NC(=O)c1ccccc1 6.97%, Cc1cccnc1NC(N)=S -7.17%, COc1ccc(C(=O)Nc2nc3ccccc3s2)cc1 -36%, CC(C)NC(=O)C1CC=CCC1C(=O)O (centres undefined) -2.64%, CC1CCN(C(=O)c2cc(-c3ccc4c(c3)OCO4)on2)CC1 -36.7%, CCOC(=O)N1CCN(CCC(=O)Nc2cccc(Cl)c2C)CC1 -5.78%, CC(=O)CC(C)(C)S(=O)(=O)c1ccc(NC(C)=O)cc1 -0.365%, Cc1ccc(NC(=O)CSc2nnc(-c3ccccn3)n2C)cc1 0.532%, COc1ccc(CNC(=S)Nc2cccc(F)c2)cc1 -32.8%, CN(Cc1c(O)ccc2c1oc(=O)c1ccccc12)C1CCCCC1 -11.4%, CCS(=O)(=O)C1=NN2C(=N)/C(=C\c3ccc(OCCOc4cccc(OC)c4)c(OC)c3)C(=O)N=C2S1 -8.22%, Cc1[nH]c2ccccc2c1CCN(Cc1cccnc1)C(=S)Nc1ccc(F)cc1 -6.06%, COCCN(CCOC)S(=O)(=O)c1ccc(C(=O)Nc2nnc(C3CC3)o2)cc1 -6.89%, CCCCOc1ccc(C(=O)Nc2cccc(-n3cnnn3)c2)cc1OC -34.7%, COc1ccc(Nc2nc(C)nc3c2oc2ccccc23)cc1 -37.7%, CC(=O)Nc1cc(-c2ccccc2)ccc1O -32.7%, COc1ccc(-c2cn3cc(C)ccc3n2)cc1OC -5.92%, Cc1ccc2c(c1)nnn2C1CCN(C(=O)NCc2ccccc2)CC1 -31.2%, Cc1nc(C(F)(F)F)ccc1C(=O)Nc1ccc(C(F)(F)F)cn1 -36.1%, O=C(O)c1ccc(NC(=O)c2ccccc2Br)c(NC(=O)c2ccccc2Br)c1 -9.56%, COc1ccc(Cn2nc(-c3ccccc3)c(N3CCCCC3)cc2=O)cc1 -39.1%, Cc1nn(C)c(C(=O)Nc2ccc(S(=O)(=O)NC34CC5CC(CC(C5)C3)C4)cc2)c1Br -0.96%, CCN(c1ccccc1)S(=O)(=O)c1ccc2c(c1)N(C(C)=O)CCO2 -20.4%, COC(=O)[C@H](C)NC(=O)c1cc2c(cn1)[nH]c1ccccc12 11%, COCCNC(=O)c1cccc(OC2CCN(Cc3cccc(C(C)=O)c3)CC2)c1 -4.75%, CC(Oc1cccc(Cl)c1)C(=O)Nc1nc(-c2ccccn2)cs1 (centres undefined) -5.61%, Cc1cc(C)c(C(=O)N2CCCC(Nc3ccc(C)c(C)c3)C2)o1 (centres undefined) -38.2%, Cc1[nH]c2ccccc2c1-c1nc2ccccc2[nH]1 -11.8%, CSc1ncccc1C(=O)OCc1ccc(Br)cc1 -6.08%, COc1ccc(-c2nn(-c3ccccc3)cc2C(=O)NC(=S)Nc2cc(Cl)ccc2Cl)cc1 -10.8%, CCOCCCn1c(=S)[nH]c2cc(C(=O)N3CCC(C(N)=O)(N4CCCCC4)CC3)ccc2c1=O -7.29%, CCOc1c(Nc2ccc(C(C)C)cc2)c(=O)c1=O -36.4%, O=C(Cc1cccs1)Nc1cccc(-c2nnc(-c3ccco3)o2)c1 -4.78%, O=C(NCc1ccncc1)c1ccc(Oc2ccccc2)cc1 -35.7%, CC(C)C[C@H](NC(=O)c1[nH]cnc1C(=O)N[C@@H](Cc1ccccc1)C(=O)OC(C)(C)C)C(=O)OC(C)(C)C -33.7%, CC(C)(C)C(=O)CSc1ncnc2c1cnn2Cc1ccccc1 -37.9%, CCC(CO)NCc1ccc(OCC(O)c2ccccc2)c(OC)c1 (centres undefined) -0.957%, COc1c(O)ccc(/C=N\NC(=O)c2ccc3c(c2)OCO3)c1[N+](=O)[O-] -5.8%, O=C(CCCCn1c(=O)c2ccccc2n(CC(=O)NC2CCCC2)c1=O)NCc1ccco1 -5.96%, CC(=O)c1cccc(NC(=O)/C(=C\c2cccnc2)NC(=O)c2ccc(C)cc2)c1 3.38%, C=C(C)c1cccc(C(C)(C)NC(=O)Nc2cccnc2)c1 -37.9%, COCCn1cnnc1SCC(=O)Nc1cc(OC)c([N+](=O)[O-])cc1C -6.14%, Cc1ccc(NC(=O)CN(C)C(C)C(=O)Nc2ccc(S(=O)(=O)N3CCCC3)cc2)cc1 (centres undefined) -4.26%, O=C(NCc1cccnc1)c1ccc(-c2ccc(Cl)cc2)o1 -37.5%, CC(C)=NOCC(=O)Nn1c(COc2ccccc2)nc2ccccc2c1=O 4.02%, O=C(Nc1ccc(F)cc1)c1ccc2ncsc2c1 -36.9%, CC(=O)Oc1ccc(/C=C/c2nc3ccccc3c(=O)o2)cc1 -8.54%, CCOc1ccc(OCCC(=O)N(CC(=O)Nc2ccccc2C(F)(F)F)Cc2ccco2)cc1 -7.83%, CN(C)/C=C/C(=O)c1nnn(C2CCCCC2)c1NC1CCCCC1 -35.6%

From PubChem BioAssay AID623959 (National Center for Advancing Translational Sciences (NCATS), 2012)
